# Reference: PubChem BioAssay AID1852 (Sanford-Burnham Center for Chemical Genomics, 2009)
# The campaign covered roughly 2,500 compounds. About 1,100 (44%) were called active. So high a share suggests a set chosen from earlier hits. The list shows a part of the results. A number with no mark means an inactive call.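 The calls were made as follows: active = inhibition above 50% at 4 µM in the single-point screen; inactive = inhibition of 50% or less.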
# Test: TNF-a-driven NF-kB reporter inhibitors, primary screen, selectivity assay for NOD1/NOD2 signaling inhibitor project, cell-based, HEK293T NF-kB-Luc, luminescence (AID 1852)
# Details: TNF-a induced, 14 h, at 4 µM, hits give high values
row,Compound,inhibition
1,COc1ccc(N2CCN(C(=O)CCC(=O)N3CCOc4ccc(C)cc43)CC2)cc1,40.5%
2,COc1ccc(-c2csc3nc(-c4ccccc4OC)oc(=O)c23)cc1,12.5%
3,COc1ccc(S(=O)(=O)Nc2ccc(OCC(=O)O)cc2)c2ccccc12,-2.2%
4,CCN(CC)c1nc(N2CCOCC2)nc2ccccc12,2%
5,COC(=O)c1cccc(NS(=O)(=O)c2cccs2)c1C,7.7%
6,COc1cccc2cc(C(=O)C3=C(O)C(=O)N(c4cc(C)on4)C3c3cccs3)oc12 (configuration not stated),-0.9%
7,Cn1c2ccccc2c(=O)c2c(=O)n(C3CCCCC3)c(-c3cccs3)nc21,23.4%
8,CCCCCn1c(SCCc2ccccc2)nc2c1c(=O)[nH]c(=O)n2C,31.3%
9,Cc1oc(-c2ccc(Cl)cc2)nc1CSCC(=O)NC1CCN(Cc2ccccc2)CC1,47.1%
10,NC(=S)n1[nH]c(-c2ccc([N+](=O)[O-])cc2)c(N=Nc2ccc(Cl)cc2)c1=O,88.7% (active)
11,COc1ccc(C)cc1NC(=O)CSc1ccc(-c2sc(C)nc2C)nn1,21.8%
12,COc1ccc(-c2csc(NC(=O)C3=NN(c4ccccc4)C(=O)CC3)n2)cc1,-64.2%
13,Oc1c(C(c2ccc(Cl)cc2)N2CCCC2)cc(Cl)c2cccnc12 (configuration not stated),20%
14,Cc1ccc(Cc2cnc(N3C(=N)SC(C)C3=O)s2)cc1 (configuration not stated),103% (active)
15,Cc1ccc(-c2noc(CCCC(=O)NC3CCCCC3)n2)cc1,29.6%
16,Cc1ccc2oc(Nc3nc(-c4ccccc4)cc(=O)[nH]3)nc2c1,93% (active)
17,O=C(Nc1ccc(F)cc1)c1nc(S(=O)(=O)Cc2ccccc2)ncc1Cl,60.6% (active)
18,O=S(=O)(c1ccc2c(c1)OCCO2)N1CCN(c2ncnc3sccc23)CC1,53.4% (active)
19,O=C(Nc1nnc(S(=O)(=O)N2CCCCCC2)s1)c1ccc(Br)cc1,-43.1%
20,Cc1ccc(SCc2cc(=O)[nH]c(SCC(=O)Nc3cc(Cl)ccc3Cl)n2)cc1,28.1%
21,CCOC(=O)/C=C/C(=O)Nc1ccc(S(=O)(=O)Nc2c(C)cc(C)cc2C)cc1,25.7%
22,O=C(Nc1nc2c(Cl)cccc2s1)c1ccc([N+](=O)[O-])o1,6.3%
23,COc1ccc(CCNC(=S)N2CCC(Cc3ccccc3)CC2)cc1OC,47.4%
24,CCOc1ccc(S(=O)(=O)Nc2cnc3ccccc3c2)cc1,81.5% (active)
25,COc1cccc(C(=O)Nc2ccc(Oc3cccc(C(F)(F)F)c3)nc2)c1,53.3% (active)

row,Compound,inhibition
1,O=C(COc1ccc(Cl)cc1)Nc1nc(-c2ccncc2)cs1,20.3%
2,Cn1c(Sc2ccc(Cl)cc2)c(C=O)c2ccccc21,34.4%
3,C=CC[n+]1ccc(/C=C2\C=Cc3cc(C)ccc3N2CC)c2ccccc21,84.9% (active)
4,COc1ccc(Cc2noc(CN3CCN(Cc4cccc(Cl)c4)CC3)n2)cc1OC,35.8%
5,O=C(Nc1nc(-c2ccccn2)cs1)Nc1ccc(F)cc1F,82.1% (active)
6,CC(C)Cn1c(N)c(C(=O)COC(=O)CC23CC4CC(CC(C4)C2)C3)c(=O)n(C)c1=O,26.6%
7,Cc1ccccc1N1CCN(S(=O)(=O)c2nnc(NC(=O)c3ccc(F)cc3)s2)CC1,-27.1%
8,COc1ccc(N(C(=O)CCl)C(C(=O)NCCc2ccccc2)c2cccs2)cc1 (configuration not stated),60.3% (active)
9,Cc1sc2ncnc(N3CCN(S(=O)(=O)c4ccc(Br)cc4)CC3)c2c1C,29.2%
10,COc1ccc(OC)c(NC(=O)CSc2ncnc3c2cnn3-c2ccccc2Cl)c1,36.9%
11,Cc1cc(C(=O)COc2cccnc2[N+](=O)[O-])c(C)n1Cc1cccs1,38.6%
12,O=C(Nc1ccc2nc3n(c(=O)c2c1)CCCCC3)c1cc([N+](=O)[O-])ccc1F,37.4%
13,Cc1c(C(=O)N/N=C/c2ccoc2)cccc1[N+](=O)[O-],-12.6%
14,COc1ccc(-c2cc3nc(C)n(N)c(=O)c3s2)cc1,78.3% (active)
15,O=C(Nc1nnc(-c2cccs2)o1)c1cccc(C(F)(F)F)c1,100% (active)
16,CCOc1ccc2[nH]c3c(NCCc4ccc(OC)c(OC)c4)ncnc3c2c1,39.1%
17,COc1cc(OC)c(N(C)S(=O)(=O)c2cccc(C(=O)OCC(=O)c3c[nH]c4ccccc34)c2)cc1Cl,92.4% (active)
18,O=[N+]([O-])c1ccc(NC(=S)NCc2ccc(F)cc2)cc1,22.1%
19,CNC(=O)c1nnsc1S(=O)(=O)c1ccc(Cl)cc1,91.4% (active)
20,COc1cc(/C=C/c2ccc3cccc(O)c3n2)cc(OC)c1OC,105% (active)
21,Cc1[nH]c2ccccc2c1C(=O)CCl,95.3% (active)
22,Fc1ccc(NC(=S)N2CCCN(c3ccc(C(F)(F)F)cn3)CC2)c(F)c1,55.6% (active)
23,O=C(CN1CCN(c2cccc(Cl)c2)CC1)Nc1ccc(S(=O)(=O)N2CCOCC2)cc1,23.3%
24,COc1cccc(OCCn2cc(C(C)=O)c3ccccc32)c1,26.8%
25,Cc1ccccc1CS(=O)(=O)c1nnc([C@H](CC(C)C)NC(=O)OC(C)(C)C)o1,35%

row,Compound,inhibition
1,CC(=O)N(Cc1ccc(F)cc1)C1=C(NCCc2ccccc2)C(=O)c2ccccc2C1=O,102% (active)
2,Cc1cc(C(=O)NC2CCCc3c2cnn3-c2ccc(C(C)(C)C)cc2)nn1C (configuration not stated),68.8% (active)
3,O=C(O)C(Cc1ccccc1)N1C(=O)/C(=C/c2cccc3ccccc23)SC1=S (configuration not stated),31.7%
4,COc1ccc(NC(=O)c2cccc(S(=O)(=O)Nc3ccc(Br)cc3)c2)cn1,23.8%
5,CCC(C)[C@@H](NC(=O)OC(C)(C)C)c1nnc(S(=O)(=O)Cc2cccc(C)c2)o1 (some centres not stated),45.7%
6,O=C(Nc1ccc(Cl)c(Cl)c1)OCc1cnc(Cl)s1,-13.5%
7,COc1ccc(-n2cc(C#N)c(=O)[nH]c2=O)cc1,47.1%
8,O=C(c1ccc(-c2ccccc2)cc1)N1CCN(c2ccccn2)CC1,18.3%
9,O=C(CN1CCCCCC1)Nc1ccc(Br)cn1,-21.9%
10,O=S(=O)(Nc1cccc2ncccc12)c1cccs1,98.1% (active)
11,CC(=O)N1CC(C)Sc2ccc(S(=O)(=O)NCCc3ccc(C)cc3)cc21 (configuration not stated),44.7%
12,CCOc1cccc(/C=C/c2ccc3cccc(O)c3n2)c1O,4.2%
13,CCN(CC)S(=O)(=O)c1ccc(N2CCOCC2)c(NC(=O)c2cc([N+](=O)[O-])ccc2Cl)c1,-28.1%
14,CCS(=O)(=O)C1=NN2C(=N)/C(=C\c3ccc(OCCOc4cccc(OC)c4)c(OC)c3)C(=O)N=C2S1,-32.8%
15,CC(=O)Oc1c(C)cc(Cl)cc1C(=O)Nc1ccc([N+](=O)[O-])cc1Cl,98.1% (active)
16,O=C(CCl)N=c1sccn1Cc1cccc2ccccc12,44.1%
17,CCCOc1cccc(-c2cc(C(=O)N/N=C/c3ccccn3)c3ccccc3n2)c1,102% (active)
18,O=C(/C=C/c1cccs1)Nc1sc2c(c1C(=O)O)CCCC2,17.8%
19,O=C(Sc1cccc2cccnc12)c1ccc(F)cc1,101% (active)
20,C=C1C(=O)[C@@]23[C@H](O)C[C@@H]4C(C)(C)CC[C@H](O)[C@@]4(C)[C@@H]2CC[C@@H]1[C@H]3O,68.9% (active)
21,CCCc1nnc(NC(=O)c2nc(S(=O)(=O)Cc3ccc(C)cc3)ncc2Cl)s1,94.4% (active)
22,O=C1/C(=C/c2cccnc2)CCC/C1=C\c1cccnc1,104% (active)
23,CCOC(=O)CC1CCCCN1C(=O)c1cc(COc2cccc3cnccc23)on1 (configuration not stated),60.8% (active)
24,CCN1/C(=C\c2ccc3cc(C)ccc3[n+]2CC)Sc2cc(C)c(C)cc21,65.4% (active)
25,COc1ccc(NS(=O)(=O)c2ccc3ccccc3c2)c2ncccc12,27.9%

row,Compound,inhibition
1,COc1ccc(-c2cc(=O)oc3cc(OCC(=O)Nc4ccc(CCO)cc4)ccc23)cc1,38.3%
2,Cc1ccc2[nH]c3c(N4CCN(Cc5ccccc5)CC4)ncnc3c2c1,76.9% (active)
3,Cc1c(CCC(=O)O)c(=O)oc2cc3oc4c(c3cc12)CCCC4,48.7%
4,Cc1cccc(/C=N/NC(=O)c2cccc([N+](=O)[O-])c2)n1,97.4% (active)
5,CC(C)C(=O)N1CCN(c2ccc(NC(=O)c3ccc4c(c3)OCCO4)cc2Cl)CC1,80.5% (active)
6,Cc1ccc(C(=O)N/N=C/c2c(O)ccc3ccccc23)cn1,73.2% (active)
7,Cc1ccc(S(=O)Cc2ccc(C(=O)N3CCN(C4CCCCC4)CC3)o2)cc1 (configuration not stated),-23.1%
8,O=C(/C(=C/c1ccc(Cl)cc1)c1nc2ccccc2[nH]1)c1ccccc1,107% (active)
9,COc1ccc(C(=O)N/N=C(\C)c2ccccn2)cc1OC,106% (active)
10,CCCOc1ccc(/C=N/NC(=S)Nc2ccccc2[N+](=O)[O-])c(O)c1,15.1%
11,O=C(CSc1nnc2c(n1)[nH]c1ccccc12)NC1CCCCC1,47%
12,O=C1CCSc2ccc(Cl)cc2N1Cc1cccc(Cl)c1,17.4%
13,Nc1nc(CCl)nc(Nc2cccc3ccccc23)n1,44.3%
14,O=C(NCc1cccnc1)/C(=C\c1ccc(-c2ccc(Cl)c(Cl)c2)o1)S(=O)(=O)c1ccccc1,109% (active)
15,Cc1c(O)ccc(/C=N/Nc2nc(-c3cccnc3)nc3ccccc23)c1O,-60%
16,CCn1nc(C)c(CNC(=O)c2ccc(OC3CCN(Cc4ccccn4)CC3)cc2)c1C,50.2% (active)
17,COc1ccc(NC(=O)/C(Cl)=C(/Cl)S(=O)(=O)Cc2ccccc2)cn1,92.3% (active)
18,COc1ccc(NC(=O)/C(Cl)=C(/Cl)S(=O)Cc2ccccc2Cl)cn1 (configuration not stated),98.2% (active)
19,CC1(C)C=C2[C@H]3CC[C@@H]4[C@@]5(C)CCC(=O)C(C)(C)[C@@H]5CC[C@@]4(C)[C@]3(C)CC[C@@]2(C(=O)O)CC1,1.3%
20,COc1ccc(-c2csc3ncnc(NCCN4CCOCC4)c23)cc1,89.9% (active)
21,CCSc1nsc(NC(=O)Nc2cccc(C(C)=O)c2)n1,30.4%
22,O=C1NC(=O)/C(=C\c2ccc(Oc3cnccn3)cc2)S1,-64.2%
